The values below come from PubChem BioAssay AID686979 (National Center for Advancing Translational Sciences (NCATS), 2013).

The structures appear in SMILES notation. Several values for one entry are separate records, joined by “and”; a condition that tells them apart may be missing. Equal entries are not always repeated. The campaign covered roughly 420,000 compounds. About 50,000 (12%) were called active. About 26% were inconclusive and are not listed. Calls follow the shape of the dose curve; as a rule, active = well fitted inhibition curve with a large enough effect; inconclusive = small, poorly fitted or top-dose-only effect; inactive = flat fitted curve, though single readings scatter. For the sample, actives were picked, then their nearest neighbours and some compounds at random.
% is scaled to controls: 0 for no effect and ±100 for the full control effect; potency is read from the fitted curve at half-maximal effect.

A short description of the experiment: qHTS for Inhibitors of human tyrosyl-DNA phosphodiesterase 1 (TDP1): qHTS in cells in presence of CPT. Also: nearly all actives have a fitted effect of over 55% in size. Particulars: chicken DT40 Tdp1-/-;hTDP1 cells + 20 nM CPT, ATP luminescence, 48 h; series mostly up to 46.2 µM; activity change, negative = growth inhibition: at the top concentration. The procedure, abridged: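 Chicken DT40 Tdp1-/- cells complemented with human TDP1, 400 cells/well, exposed to compounds plus 20 nM camptothecin for at least 48 h at 37 C; viability read as ATP content by CellTiter-Glo luminescence.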
Background: qHTS replaces the single test concentration by a dilution series.
As to `CCOc1ccc2[nH]c3nc(SCC(=O)NC4CCCC4)nnc3c2c1`, the Potency is 5.17 µM (active).

With `O=C(NN1C(=O)C2C(C1=O)C1C=CC2C12CC2)c1ccccc1Cl` (centres undefined), the “activity change, negative = growth inhibition” value is -7.88% (inactive).

In the case of `CC(C)c1cc(NCc2ccccn2)n2c(nc3ccccc32)c1C#N`, the Potency was 5.8 µM (active).

Take `Cc1cc(=O)oc2c3c(cc(OCC(=O)N[C@H](C(=O)O)c4ccccc4)c12)OC(C)(C)CC3`: the “activity change, negative = growth inhibition” value was 1.09% (inactive).

As to `Cc1cccc2cc(CN(Cc3nnnn3Cc3ccccc3)C3CCCC3)c(=O)[nH]c12`, the Potency is 20.6 µM (active).

Consider `Cc1sc2nc(CSCC(=O)Nc3c(Cl)cccc3Cl)[nH]c(=O)c2c1C`, for which the Potency is 7.31 µM (active).

With `CC(OC(=O)c1cc2ccccc2o1)C(=O)Nc1ccc(N2CCOCC2)cc1` (centres undefined), the “activity change, negative = growth inhibition” value is -2.49% (inactive).

In the case of `Cc1c(NC(=O)C(C)(C)C)cccc1-c1nc2ccccc2s1`, the Potency was 13 µM (active).

Take `CCC(C)(C)NC(=O)CN(C(=O)CCC(=O)Nc1cc(C)ccn1)c1ccc2c(c1)OCCO2`: the “activity change, negative = growth inhibition” value is 4.29% (inactive).

Consider `O=[N+]([O-])c1ccc(N2CCN(c3ccc(F)cc3)CC2)cn1`, for which the Potency result was “inactive”.

Consider `Clc1ccc(Cn2ncc3c(NCc4cccnc4)ncnc32)cc1`, for which the Potency is 20.6 µM (active).

Turning to `CC1CCCCC1NC(=O)Cn1cnc2c1c(=O)n(C)c(=O)n2C` (centres undefined), the “activity change, negative = growth inhibition” value was -10.2% (inactive).

Regarding `Cc1cc(C)n2c(NCc3ccccc3)c(CC(C)C)nc2n1`, the Potency was 14.6 µM (active).

For `CCc1ccccc1N(C)C(=O)C1CCCN(c2ncnc3onc(-c4ccc(F)cc4)c23)C1` (centres undefined), the Potency was 13 µM (active).

For the compound `CN(CC(=O)Nc1ccccc1Cl)C(=O)COc1cccc2c1OC(C)(C)C2`, the “activity change, negative = growth inhibition” value was -16.5% (inactive).

As to `O=C(Cn1c(-c2cncs2)nc2ccccc21)NC1CCCC1`, the “activity change, negative = growth inhibition” value was -0.366% (inactive).

In the case of `CC1CCN(S(=O)(=O)c2nnc(NC(=O)COc3ccccc3F)s2)CC1`, the “activity change, negative = growth inhibition” value is -0.652% (inactive).

`CC(C)(C)SCCSC1=CC(=O)CC(c2ccccc2)C1` (centres undefined): the “activity change, negative = growth inhibition” value is -1.27% (inactive).

As for `CN(C)c1nc(=Nc2cccc(Cl)c2)ss1`, the Potency is 0.206 µM (active).

As for `CCN(CC)C(=O)C1=C(C)N(Cc2ccc(OC)cc2)C(=O)C(CC(=O)NCc2ccco2)C1` (centres undefined), the “activity change, negative = growth inhibition” value was -18.4% (inactive).

`CC1CN(C(=S)Nc2ccc(Br)cc2Cl)CC(C)O1` (centres undefined): the “activity change, negative = growth inhibition” value was -1.84% (inactive).

As for `CC(=O)O[C@]1(C(C)=O)CC[C@H]2[C@@H]3CCC4=CC(=O)CC[C@]4(C)[C@@]3(F)[C@@H](O)C[C@@]21C`, the “activity change, negative = growth inhibition” value is -16.5% (inactive).

As for `COc1ccc(-c2csc(Cc3nc(O)cs3)n2)cc1`, the Potency is 18.4 µM (active).

As for `Cc1nn(CC(=O)NCCc2ccccc2)c(=O)c2cc3occc3n12`, the “activity change, negative = growth inhibition” value was 1.61% (inactive).

`Cc1ccc(CN2CCN(c3ncccn3)CC2)c(C)c1`: the “activity change, negative = growth inhibition” value was 27.8% (inactive).

As to `COCCNC(=O)CCCn1c(=O)c2ccccc2n(Cc2cccc([N+](=O)[O-])c2)c1=O`, the “activity change, negative = growth inhibition” value was 4.94% (inactive).

With `Cc1ccc(C(=O)N/N=C/c2cccc3ccccc23)cn1`, the “activity change, negative = growth inhibition” value is 14.6% (inactive).

For `COc1cc(N)c(Cl)cc1C(=O)OCC(=O)c1ccc2c(c1)NC(=O)CO2`, the “activity change, negative = growth inhibition” value is -24.7% (inactive).

With `FC(F)(F)c1ccc2c3n(nc2c1)CCN=C3c1ccc(Cl)cc1`, the “activity change, negative = growth inhibition” value was -26.9% (inactive).

On to `Cc1cs/c(=N\N=C\c2ccc(O)cc2)n1Cc1ccco1`, for which the “activity change, negative = growth inhibition” value is -14.2% (inactive).

For the compound `CC(C)N(C(=O)CSc1nnc(NC2CC2)s1)c1ccccc1`, the “activity change, negative = growth inhibition” value was -8.77% (inactive).

With `Cc1ccc2oc(C(=O)Nc3ccc(S(=O)(=O)N4CCCCCC4)cc3)cc(=O)c2c1`, the “activity change, negative = growth inhibition” value was -24.2% (inactive).

In the case of `Oc1c(Cl)cc(Cl)c(Cl)c1Cc1c(O)c(Cl)cc(Cl)c1Cl`, the Potency is 4.73 µM (active) and 23.1 µM (active) and 3.26 µM (active).

As for `O=C(Nc1ccc(Cl)cc1)Nc1ccc(C(=O)N2CCOCC2)cc1`, the “activity change, negative = growth inhibition” value is -16.9% (inactive).

With `CN1CCN(Cc2nc3cc(NC(=O)COc4ccc([N+](=O)[O-])cc4)ccc3n2C)CC1`, the “activity change, negative = growth inhibition” value is -0.469% (inactive).

As for `COc1cc(C(=O)N2CCN(C)CC2)cc(OC)c1OC`, the “activity change, negative = growth inhibition” value was 9.33% (inactive).

Regarding `CC1CCN(C(=O)c2ccc(S(=O)(=O)Cc3cc(F)ccc3F)c([N+](=O)[O-])c2)CC1`, the Potency is 6.51 µM (active).

Consider `Cc1cc(NC(=O)c2cc3ccccc3o2)no1`, for which the “activity change, negative = growth inhibition” value is 3.53% (inactive).

Take `Cn1c(SCC(=O)N/N=C/c2ccc(O)c(O)c2)nc2ccccc21`: the “activity change, negative = growth inhibition” value is -81.7% (inactive).

On to `CN(C)S(=O)(=O)c1ccc(C(=O)NCC2(N3CCOCC3)CCCCC2)cc1`, for which the “activity change, negative = growth inhibition” value was -27% (inactive).

Take `O=S1(=O)CCN(C2CCCCCCCCCCC2)CC1`: the Potency was 20.6 µM (active).

In the case of `COc1ccc(S(=O)(=O)N2CCN(CC(=O)N3CCNC3=O)CC2)cc1OC`, the “activity change, negative = growth inhibition” value was -1.11% (inactive).

Take `CC(C)N1C(=O)c2ccccc2NC(=O)C1C(=O)NCc1cccs1` (centres undefined): the “activity change, negative = growth inhibition” value is -29.6% (inactive).

As for `CN(Cc1ccccc1)C(=O)c1cccc(C(=O)N(C)Cc2ccccc2)c1`, the “activity change, negative = growth inhibition” value was -2.28% (inactive).

As for `Cc1nc2ccccc2c(=O)n1NC(=O)c1ccc(Cl)c([N+](=O)[O-])c1`, the “activity change, negative = growth inhibition” value was -1.58% (inactive).

For `CCCCNC(=O)CCn1nc(-c2ccc(Cl)cc2)ccc1=O`, the “activity change, negative = growth inhibition” value is 23.4% (inactive).

On to `COc1ccc2ccccc2c1CNCc1ccccn1`, for which the “activity change, negative = growth inhibition” value is -4.31% (inactive).

For `O=C(NC1CCN(Cc2ccccc2)CC1)c1c(F)cccc1F`, the “activity change, negative = growth inhibition” value was -5.75% (inactive).

Consider `NC(CSC1(c2ccccc2)c2ccccc2-c2ccccc21)C(=O)O` (centres undefined), for which the “activity change, negative = growth inhibition” value was -18.1% (inactive).

With `COC(=O)c1sc2[nH]c(=S)n(N)c(=O)c2c1C`, the “activity change, negative = growth inhibition” value was -11.5% (inactive).

Regarding `CC(N)(C(=O)O)c1ccc(-c2nn[nH]n2)cc1` (centres undefined), the “activity change, negative = growth inhibition” value is -21.6% (inactive).

With `O=C(Cn1nnc(-c2ccc3c(c2)OCO3)n1)NCc1ccco1`, the “activity change, negative = growth inhibition” value was -16% (inactive).

As for `Cc1coc2c1c(C)cc1oc(=O)c(CC(=O)NCC(=O)N[C@H](C(=O)O)C(C)C)c(C)c12`, the “activity change, negative = growth inhibition” value was -0.893% (inactive).

With `c1cnc(Nc2nc(-c3ccc4ccccc4c3)cs2)nc1`, the Potency was 29.1 µM (active).

Turning to `Cc1nc(SCC(=O)N2CCN(c3ccccc3)CC2)[nH]c(=O)c1C`, the “activity change, negative = growth inhibition” value is -1.67% (inactive).

As to `CCCn1c(=NC(C)=O)c(C(=O)OCC)cc2c(=O)n3ccccc3nc21`, the “activity change, negative = growth inhibition” value is -16.3% (inactive).

Take `CCOc1ccc2nc(C(=O)N3CCCC(C)C3)sc2c1` (centres undefined): the “activity change, negative = growth inhibition” value was -15.4% (inactive).

`CC(=O)Nc1cccc(-c2nc3ccccc3s2)c1C`: the “activity change, negative = growth inhibition” value was 1.91% (inactive).

For `Cc1ccc2nc(COc3ccc(NC(=O)COc4ccccc4F)cc3)cc(=O)n2c1`, the “activity change, negative = growth inhibition” value is -21.2% (inactive).
